Screening data deposited in PubChem by National Center for Advancing Translational Sciences (NCATS).
The list is not random: actives were taken first. Their share in the collection is about 15%.
SARS PLP yeast – SARS-CoV PLP inhibition in yeast; Potency, µM (top dose mostly 32.9 µM), for the others: at the highest dose activity, positive = growth rescue, most hits filed as activators; S. cerevisiae expressing SARS-CoV PLpro, growth rescue; 330,000 tested, 0.19% active; calls by dose curve; further: potency means the concentration at half of the fitted maximal effect; 0% is about no effect; nearly all actives have a fitted effect of over 55% in size
HCMV antiviral – inhibitors of human cytomegalovirus | HFF cells, HCMV-luciferase reporter, 72 h; active compounds read low | activity change, negative = inhibition, % at 57.5 µM | 410,000 tested, 4.5% active; in the data active means activity change below about -60%; inconclusive means no clear call, values can overlap the other calls; inactive means above about -39%; further: on the % scale 0 is the no-effect control and ±100 the full control effect
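Screen run at 2 compound doses on HFFs infected with reporter HCMV, MOI 1 PFU/cell. Luciferase activity from cell lysates at 72 h post infection gave inhibition relative to buffer-only and Salinomycin wells.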
Pf growth 96h – P. falciparum growth inhibition at 96 hours | P. falciparum luciferase reporter growth, 96 h | Potency, µM (highest dose often 28.7 µM), for inactives: at the top dose activity change, negative = inhibition, most hits filed as inhibitors | 320,000 tested, 6.9% active | AID 504834; further: potency means the concentration at half of the fitted maximal effect; on the % scale 0 is the no-effect control and ±100 the full control effect
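Delayed-death screen, second-generation endpoint: infected erythrocytes, 2% hematocrit, 0.05% parasitemia final; 96 hours at 37 C, 5% CO2; luciferase detection reagent; luminescence decrease equals reduced growth.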
Pf growth 48h – P. falciparum growth inhibition at 48 hours (one generation); Potency, µM (doses to about 28.7 µM), for inactives: at the highest dose activity change, negative = inhibition, actives largely listed as inhibitors; 310,000 tested, 5.9% active; P. falciparum luciferase growth in erythrocytes, 48 h; AID 504832; further: potency means the concentration at half of the fitted maximal effect; on the % scale 0 is the no-effect control and ±100 the full control effect
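Erythrocytes infected with P. falciparum carrying an integrated firefly luciferase reporter (2% hematocrit, 0.1% parasitemia final) were exposed to compounds in RPMI 1640 with 0.5% Albumax at 37 C, 5% CO2. Growth inhibition was scored as reduced luminescence.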
HCV inhibitor – blocks hepatitis C virus | Huh7.5.1 HCVcc-Cre infection, luciferase reporter, 44 h | Potency, µM (doses to about 41.8 µM), for inactives: at the top dose activity change, negative = inhibition, most hits filed as inhibitors | 340,000 tested, 3.4% active | AID 651820; further: potency means the concentration at half of the fitted maximal effect; on the % scale 0 is the no-effect control and ±100 the full control effect
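Whole-lifecycle infectious HCVcc-Cre system; cells 1,000/well, compound then virus (~0.5 moi) added 4 h after plating, 44 h culture. Luciferase read 15 sec following 15 min substrate incubation, room temp.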
Sm TGR inh – blocks Schistosoma mansoni thioredoxin glutathione reductase. purified TGR, DTNB reduction, TNB absorbance 405 nm. Potency, µM (titrated, usually from 114 µM), inactives show at the highest dose activity change, negative = inhibition, hits mostly inhibitors. 360,000 tested, 3% active; further: potency means the concentration at half of the fitted maximal effect; on the % scale 0 is the no-effect control and ±100 the full control effect; nearly all actives have a fitted effect of over 60% in size
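First, TGR (20 nM dispensed) and NADPH were mixed with compound. Second, a 15 min room-temperature incubation followed. Third, further NADPH and then DTNB were added to start the reaction. Finally, TNB absorbance was monitored kinetically.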
Active calls of the source: *; ? = inconclusive; / = not tested or not shown; [ ] = another dose, or the depositor's remark. Unless noted, the call rests on the fitted dose curve; in most records, active means well fitted curve in the direction sought with a large enough effect; inconclusive means small, poorly fitted or top-dose-only effect, or another doubt; inactive means no such curve, though single readings can be large; an effect the other way counts as inactive or inconclusive.

SMILES | SARS PLP yeast | HCMV antiviral | Pf growth 96h | Pf growth 48h | HCV inhibitor | Sm TGR inh
COc1ccc(CNC(=O)c2cc3c(=O)n(Cc4ccc(OC)cc4)ccc3nc2C)cc1 | / | -75* | / | / | / | -3%
O=C1CCCN1CCC1CCN(C2CC(=O)N(Cc3ccc(N4CCCC4=O)cc3)C2=O)CC1 (configuration not stated) | -16% | 2 | / | ? | 8% | 18µM*
CCCOc1ccc(C2CC(=O)Nc3c2c(=O)n(C)c(=O)n3C)cc1OC (configuration not stated) | / | 27 | / | / | / | 7%
CC(=O)N1CC(=O)N=C1SCC(=O)Nc1nc(-c2ccccc2)c(-c2ccccc2)s1 | ? | 51 | ? | 15µM* | ? | -4%
CC(=O)Nc1ccc(Nc2nnc(-c3ccc(C)c(S(=O)(=O)NCCO)c3)c3ccccc23)cc1 | 0% | -1 | ? | ? | -2% | 6%
CC1=Nc2cc(C(=O)NC3CCCC3)ccc2Sc2ccc(Br)cc21 | / | -76* | / | / | / | -4%
Nc1[nH]n2c(=O)cc(-c3ccccc3)nc2c1N=Nc1ccccc1 | -13% | -79* | ? | ? | -28% | 3%
CCCn1nc(NC(=O)c2cccc(Cl)c2)c2cc3cccc(C)c3nc21 | / | -3 | / | / | / | 8%
CSc1nc(N)nc(SCCS(=O)(=O)c2ccc(Cl)cc2)c1C#N | -5% | -32 | 13% | -17% | 10µM* | -6%
Cc1cccc(S(=O)(=O)NC(=O)C2(C)CCN2C(=O)c2ccccc2)c1 (configuration not stated) | / | 36 | / | / | / | /
Cc1ccc2cc3cc(C(=O)NCCCN4CCCC4=O)oc3nc2c1 | 1% | ? | ? | 2.6µM* | ? | -10%
O=C(c1cc(-c2ccc(Cl)cc2)on1)N1CCOCC1 | 1% | 51 | 2% | 153% | 3% | 0%
O=c1cc(-c2ccccc2)nc2nc[nH]n12 | 2% | 17 | 0.29µM* | / | 14% | 0%
COCCn1c(SCc2cnc(-c3ccccc3)s2)nnc1-c1ccncc1 | 3% | -7 | 9.3µM* | ? | -26% | -25%
CC1(C)c2ccccc2-n2c1cc1oc(=O)cc(O)c1c2=O | 5% | -25 | -21% | -17% | -14% | 14%
C[C@H]1COC2=C1C(=O)C(=O)c1c2ccc2c1CCCC2(C)C | -4% | / | ? | ? | ? | 4µM*
Cc1ccc(NC(=O)c2c(C)oc3ccc(O)c(CN4CCCCCC4)c23)cc1 | / | -85* | / | / | / | -17%
COc1ccc(-c2nnc(SCC(=O)NC(C)C)n2CC2CCCO2)cc1OC (configuration not stated) | 6% | -12 | 3.3µM* | 10% | 7% | 0%
CCCNC(=O)N1[C@@H]2CN(C(=O)Nc3ccccc3)c3ccccc3[C@@H]2[C@@H]1CO | / | -23 | / | / | / | /
COc1cccc(C2=CC(=O)C[C@H](c3ccc4c(c3)OCO4)C2)c1OC | -5% | / | ? | 28% | 10µM* | -8%
CC1CCN(C2=NC(=O)/C(=C/c3ccccc3F)S2)CC1 | -1% | ? | 32% | 2%[0.00184 µM] | -17% | 0%
CC[n+]1c(-c2ccc(C)cc2)csc1Nc1c(C)n(C)n(-c2ccccc2)c1=O | -5% | -88* | ? | -7% | ? | -1%
C=CCn1c2ccccc2c2n[nH]c(=S)nc21 | -1% | 22 | ? | 3% | -4% | -33%
COC(=O)c1cc(NC(=O)CN(C)C2CCS(=O)(=O)C2)cc(C(=O)OC)c1 (configuration not stated) | -5% | 34 | / | / | 18% | /
CC(C)(Oc1ccc(Cl)cc1)C(=O)Nc1nc2ccc(S(C)(=O)=O)cc2s1 | / | 9 | / | / | / | 4%
SMILES | SARS PLP yeast | HCMV antiviral | Pf growth 96h | Pf growth 48h | HCV inhibitor | Sm TGR inh
CCOC(=O)N1CCN(C(=O)CSCc2nc(-c3ccccc3F)oc2C)CC1 | -1% | -80* | ? | -18% | ? | 6%
CCCNS(=O)(=O)c1ccc(OCC(=O)NCc2ccco2)cc1 | 2% | -7 | / | -4% | 8% | -31%
O=C(c1ccccc1S(=O)(=O)NCc1ccccc1)N1CCCC1 | 11% | -1 | 15µM* | / | 6% | 5%
CCN(CC)CCCN1C(=O)C(=O)/C(=C(/O)c2ccc(OC)cc2)C1c1ccco1 (configuration not stated) | / | 0 | / | / | -13% | /
CC(C)(C)c1ccc(Oc2nc3ccccn3c(=O)c2/C=C(\C#N)c2nc3ccccc3s2)cc1 | / | 6 | / | / | / | 3.2µM*
CCn1c(=O)n(CC)c2cc(N3CCCC3)c(NC(=O)c3ccc(C)c([N+](=O)[O-])c3)cc21 | 6% | -17 | 3% | -25% | 7.9µM* | -2%
O=C1CCCN1CCCN=c1c([N+](=O)[O-])nn(-c2ccc(Cl)cc2)n1O | -1% | -27 | 23% | ? | 11µM* | -2%
COc1c(C(O)CC(C)C)ccc2c1C(=O)OCc1cc(C)cc(O)c1O2 (configuration not stated) | 0% | -18 | 0% | 38% | 2.2µM* | ?
CCC1CCCCN1CC(=O)Nc1cc(C)nn1-c1nc(C)cc(C)n1 (configuration not stated) | 6% | -36 | 0% | 5.2µM* | ? | -15%
O=C(NC1CCCc2c1cnn2-c1ccc(F)cc1F)c1ccccn1 (configuration not stated) | 0% | -39 | 1% | -7% | -18% | 16%[57.1 µM]
Clc1ccc(-c2ccc(C=Nc3ccc(N4CCOCC4)cc3)o2)c(Cl)c1 | -3% | -26 | 24% | 12% | 6% | 4%
Cc1cc(C)cc(N=c2c([N+](=O)[O-])nn(-c3ccc4c(c3)OCCO4)n2O)c1 | -1% | 0 | 39% | 49% | ? | 3%
[O-]C(=C(C(=S)Nc1cccc2ccccc12)[n+]1cccc(CO)c1)c1ccc(Cl)s1 | / | 13 | / | / | 7.9µM* | /
COc1ccc2nc(NC(=O)C3CCCN(S(=O)(=O)c4cccs4)C3)sc2c1 (configuration not stated) | -6% | ? | ? | 9.3µM* | 13µM* | 9%
COCCNc1oc(-c2ccco2)nc1S(=O)(=O)c1ccccc1 | -4% | / | ? | 9% | 17% | 50µM*
CC(=O)c1c(C)n(CCc2ccc(Cl)cc2)c2ccc(O)cc12 | 1% | -38 | 5.9µM* | 11% | 9% | 3%
